# Reference: PubChem BioAssay (Tox21)
# Where “and” joins values, the source holds several entries; their conditions need not be identical. Equal values may be shown once. Records with an inconclusive call do not appear. Where a call stands in place of a potency, no number is given. Unmarked numbers belong to inactive results. Calls of active or inactive are those of the source. Calls come from the whole dose curve; as a rule, active = well fitted cell-killing curve with a large enough effect in the repeat runs; inconclusive = weak or mixed curves, or effect the other way; inactive = flat fitted curve, though single readings scatter.
# Assay: qHTS assay to identify small molecule agonists of the TGF-beta/Smad signaling pathway - cell viability counter screen (AID 1346829); note: nearly all actives have a fitted effect of over 45% in size; for activity change, negative = cytotoxicity: top concentration of the series differs between compounds
# Details: SBE-bla HEK293T viability, CellTiter-Glo luminescence, 5 h; series mostly up to 76.8 µM; activity change, negative = cytotoxicity: at the top concentration
# Excerpt: National Center for Advancing Translational Sciences [NCATS]
# NIH Chemical Genomics Center [NCGC]
# U.S. Environmental Protection Agency [EPA]
# National Institutes of Environmental Health Sciences [NIEHS]
# National Toxicology Program [NTP]
# U.S. Food and Drug Administration [FDA]
# Transforming growth factor beta (TGF-beta) superfamily consists of a large number of structurally related dimeric proteins that act as hormones or local mediators in regulating a wide range of biological functions. This superfamily includes TGF-betas themselves, the bone morphogenetic proteins (BMPs) and the activins. These ligands induce oligomerization of serine/threonine receptor kinases and phosphorylate the cytoplasmic signaling molecules of Smad protein family. CellSensor SBE-bla HEK 293T cell line (Life Technologies, Carlsbad, CA), responsive to TGF-beta was used to screen Tox21 10K compound library for identification of agonists/antagonists of the Smad signaling pathway. This cell line contains a beta-lactamase reporter gene under control of the Smad binding element (SBE) stably integrated into HEK 293T cells. Also cytotoxicity of the compounds was tested in parallel by measuring the cell viability using CellTiter-Glo assay system in the same wells.
# Tox21 Assay Protocol Summary:
# SBE-bla HEK 293T cells were dispensed at 4,000/well in 6 uL of assay medium into black wall/clear-bottom 1536-well plates using a Multidrop Combi (ThermoFisher Scientific, Waltham, MA) dispenser. After the assay plates were incubated at 37 C and 5% CO2 for an overnight, 23 nL of compounds dissolved in DMSO, positive controls or DMSO only was transferred to the assay plate by a Pintool station (Kalypsys, San Diego, CA). The assay plates were incubated at 37 C and 5% CO2 for 5 hr. One uL of LiveBLAzer B/G FRET substrate (Life Technologies) was added using a Flying Reagent Dispenser (FRD, Aurora Discovery, San Diego, CA) and the plates were incubated at room temperature for 2 hr. Fluorescence intensity (405 nm excitation, 460 nm and 530 nm emissions) was measured using an Envision plate reader (PerkinElmer, Shelton, CT). For cytotoxicity read, 4 uL of CellTiter-Glo reagent (Promega Corporation, Madison, WI) was added to each well of the assay plates using FRD. After 30min incubation at room temperature, the luminescence intensity was measured using ViewLux plate reader (PerkinElmer).
# Potency is the fitted concentration of half-maximal effect.
Structure (SMILES),Potency,"activity change, negative = cytotoxicity"
CC(=O)CCC(=O)O,inactive,–
NS(=O)(=O)O,inactive,–
Cc1cn([C@H]2C=C[C@@H](CO)O2)c(=O)[nH]c1=O,inactive,–
CCCCCCCCCCCCCCCC[N+](C)(C)Cc1ccccc1,45 µM (active) and 39.6 µM (active) and 19 µM (active),–
OC[C@H]1O[C@H](O[C@]2(CCl)O[C@H](CCl)[C@@H](O)[C@@H]2O)[C@H](O)[C@@H](O)[C@H]1Cl,inactive,–
C1=CC2C3C=CC(C3)C2C1 (stereo not given),–,17%
CN(C)C(=O)Nc1ccc(Cl)c(Cl)c1,inactive,–
O=C1c2c(O)cccc2Cc2cccc(O)c21,inactive,–
CN1CCc2cccc3c2[C@H]1Cc1ccc(O)c(O)c1-3,inactive,–
CCCc1cc(=O)[nH]c(=S)[nH]1,inactive,–
NC(=O)n1c(O)c(C(=O)c2cccs2)c2cc(Cl)ccc21,–,-22.5% [at 35.3 µM]
CC(=O)Nc1c(I)c(NC(C)=O)c(I)c(C(=O)O)c1I,inactive,–
CN1CCC[C@H]1c1cccnc1,inactive,–
CCCCCCCCCCCC[N+](C)(C)Cc1ccccc1,48 µM (active) and 29.9 µM (active),–
Cc1ncc([N+](=O)[O-])n1CCO,inactive,–
C=C(C)C(=O)OCC(C)O (stereo not given),inactive,–
O=C1NS(=O)(=O)c2ccccc21,inactive,–
O=C1NC(=O)C(c2ccccc2)(c2ccccc2)N1,inactive,–
CCCCC(CC)C(=O)O (stereo not given),inactive,–
Cc1ccc(S(=O)(=O)O)cc1,inactive,–

Structure (SMILES),Potency,"activity change, negative = cytotoxicity"
COc1ccc2c(c1)c(CC(=O)O)c(C)n2C(=O)c1ccc(Cl)cc1,inactive,–
O=C(O)c1ccccc1,inactive,–
O=S1(=O)OC(c2ccc(O)cc2)(c2ccc(O)cc2)c2ccccc21,inactive,–
CCOC(N)=O,inactive,–
O=C(O)CC(O)C(=O)O (stereo not given),inactive,–
CCOc1ccc(NC(C)=O)cc1,inactive,–
Nc1c(N=Nc2ccc(-c3ccc(N=Nc4cc(S(=O)(=O)O)c5ccccc5c4N)cc3)cc2)cc(S(=O)(=O)O)c2ccccc12,–,8.51%
COc1ccc(C(Cl)=C(c2ccc(OC)cc2)c2ccc(OC)cc2)cc1,inactive,–
CN1[C@@H]2CC(OC(=O)[C@H](CO)c3ccccc3)C[C@H]1[C@@H]1O[C@@H]12 (stereo not given in full),inactive,–
Cc1cc(=O)oc2cc(O)ccc12,inactive,–
CCCCOC(=O)c1ccc(O)cc1,inactive,–
CC(C)NCC(O)c1ccc(O)c(O)c1 (stereo not given),inactive,–
CC(C)c1c(C(=O)Nc2ccccc2)c(-c2ccccc2)c(-c2ccc(F)cc2)n1CC[C@@H](O)C[C@@H](O)CC(=O)O,inactive,–
Nc1ccc([N+](=O)[O-])cc1O,–,5.36%
CCCCNC(=O)NS(=O)(=O)c1ccc(C)cc1,inactive,–
Nc1ccc(S(N)(=O)=O)cc1,inactive,–
CCN(Cc1c(F)cccc1Cl)c1c([N+](=O)[O-])cc(C(F)(F)F)cc1[N+](=O)[O-],–,-24%
CC(C)C(=O)Nc1ccc([N+](=O)[O-])c(C(F)(F)F)c1,inactive,–
O=C1O[C@H]([C@@H](O)CO)C(O)=C1O,inactive,–
NC1CCCCC1,inactive,–
